# Test results from PubChem BioAssay AID1159580 (chemical genetic matrix, 2015).
# Out of some 5,500 compounds screened, about 2,000 (36%) were called active. Roughly 18% stayed inconclusive and do not appear here. The list shows a part of the results. A number with no mark means an inactive call. Cut-off read from the data, not from the text of the source: active = normalized growth mostly below about 0.91 (no sharp cut-off); inconclusive = no clear call, values can overlap the other calls; inactive = mostly above about 0.92.
# Assay: chemical genetic growth profiling, strain panel (AID 1159580);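 note: tested at 20 µM; growth read once vehicle control cultures reached saturation at 30 °C; 1 = growth at the plate median or of vehicle wells; lower values mean less growth of the strain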
# Details: S. cerevisiae deletion strains, growth OD
# [1] = locus YHR030C, strain SLT2, active compounds read low
# [2] = locus YHR079C, strain IRE1, active compounds read low
# [3] = locus YJL095W, strain BCK1, active compounds read low
# [4] = locus YJR066W, strain TOR1, active compounds read low
# [5] = locus YLR113W, strain HOG1, active compounds read low
# [6] = locus YNL183C, strain NPR1, active compounds read low
# [7] = locus YOR231W, strain MKK1, active compounds read low
# [8] = locus YPL256C, strain CLN2, active compounds read low
smiles,measurement,setting,value
OC1(C(F)(F)F)CC(C23CC4CC(CC(C4)C2)C3)=NN1 (centres undefined),normalized growth,"locus YAR019C, strain CDC15, active compounds read low",0.867 (active)
same,normalized growth,"locus YBL105C, strain PKC1, active compounds read low",0.905
same,normalized growth,"locus YBR135W, strain CKS1, active compounds read low",0.898
same,normalized growth,"locus YBR136W, strain MEC1, active compounds read low",0.889 (active)
same,normalized growth,"locus YBR160W, strain CDC28, active compounds read low",0.891 (active)
same,normalized growth,"locus YDL017W, strain CDC7, active compounds read low",0.913
same,normalized growth,"locus YDL028C, strain MPS1, active compounds read low",0.847 (active)
same,normalized growth,"locus YDL101C, strain DUN1, active compounds read low",0.897 (active)
same,normalized growth,"locus YDL108W, strain KIN28, active compounds read low",0.892 (active)
same,normalized growth,"locus YDL132W, strain cdc53, active compounds read low",0.872 (active)
same,normalized growth,"locus YDL214C, strain PRR2, active compounds read low",0.642 (active)
same,normalized growth,"locus YDR052C, strain DBF4, active compounds read low",0.882 (active)
same,normalized growth,"locus YDR054C, strain cdc34, active compounds read low",0.88
same,normalized growth,"locus YDR226W, strain ADK1, active compounds read low",0.859 (active)
same,normalized growth,"locus YDR477W, strain SNF1, active compounds read low",0.505 (active)
same,normalized growth,"locus YER123W, strain YCK3, active compounds read low",0.435 (active)
same,normalized growth,"locus YER133W, strain GLC7, active compounds read low",0.57 (active)
same,normalized growth,"locus YFL009W, strain cdc4, active compounds read low",0.851 (active)
same,normalized growth,"locus YFL029C, strain CAK1, active compounds read low",0.876 (active)
same,normalized growth,"locus YFR003C, strain YPI1, active compounds read low",0.905
same,normalized growth,"locus YFR019W, strain FAB1, active compounds read low",0.527 (active)
same,normalized growth,"locus YFR028C, strain CDC14, active compounds read low",0.86 (active)
same,normalized growth,"locus YGR040W, strain KSS1, active compounds read low",0.497 (active)
same,normalized growth,"locus YGR052W, strain FMP48, active compounds read low",0.62
same,normalized growth,"locus YGR092W, strain DBF2, active compounds read low",0.487
same,normalized growth,[1],0.183 (active)
same,normalized growth,[2],0.645
same,normalized growth,"locus YHR082C, strain KSP1, active compounds read low",0.688
same,normalized growth,"locus YHR205W, strain SCH9, active compounds read low",0.531 (active)
same,normalized growth,"locus YIL147C, strain SLN1, active compounds read low",0.889 (active)
same,normalized growth,[3],0.163 (active)
same,normalized growth,"locus YJL128C, strain PBS2, active compounds read low",0.946
same,normalized growth,"locus YJL157C, strain FAR1, active compounds read low",0.655 (active)
same,normalized growth,"locus YJR016C, strain ILV3, active compounds read low",0.891 (active)
same,normalized growth,"locus YJR066W, strain TOR1 (second series), active compounds read low",0.718
same,normalized growth,[4],0.411 (active)
same,normalized growth,"locus YKL048C, strain ELM1, active compounds read low",0.884
same,normalized growth,"locus YKL067W, strain YNK1, active compounds read low",0.634 (active)
same,normalized growth,"locus YKL101W, strain HSL1, active compounds read low",0.716 (active)
same,normalized growth,"locus YKL193C, strain SDS22, active compounds read low",0.888 (active)
same,normalized growth,"locus YKL203C, strain TOR2, active compounds read low",0.555 (active)
same,normalized growth,[5],0.578 (active)
same,normalized growth,"locus YLR133W, strain CKI1, active compounds read low",0.655 (active)
same,normalized growth,"locus YLR403W, strain SFP1, active compounds read low",0.469 (active)
same,normalized growth,"locus YML070W, strain DAK1, active compounds read low",0.643 (active)
same,normalized growth,"locus YMR001C, strain CDC5, active compounds read low",0.881 (active)
same,normalized growth,"locus YMR205C, strain PFK2 (second series), active compounds read low",0.735 (active)
same,normalized growth,"locus YMR277W, strain FCP1, active compounds read low",0.863 (active)
same,normalized growth,"locus YNL006W, strain LST8, active compounds read low",0.892 (active)
same,normalized growth,"locus YNL020C, strain ARK1, active compounds read low",0.659 (active)
same,normalized growth,"locus YNL161W, strain CBK1, active compounds read low",0.898 (active)
same,normalized growth,[6],0.618
same,normalized growth,"locus YNL207W, strain RIO2, active compounds read low",0.867 (active)
same,normalized growth,"locus YNL222W, strain SSU72, active compounds read low",0.876 (active)
same,normalized growth,"locus YNL307C, strain MCK1 (second series), active compounds read low",0.565 (active)
same,normalized growth,"locus YOL078W, strain AVO1, active compounds read low",0.893
same,normalized growth,"locus YOL136C, strain PFK27, active compounds read low",0.715
same,normalized growth,"locus YOR061W, strain CKA2, active compounds read low",0.17 (active)
same,normalized growth,"locus YOR119C, strain RIO1, active compounds read low",0.521 (active)
same,normalized growth,[7],0.637
same,normalized growth,"locus YOR329C, strain SCD5, active compounds read low",0.901 (active)
same,normalized growth,"locus YPL031C, strain PHO85, active compounds read low",0.471 (active)
same,normalized growth,"locus YPL153C, strain RAD53, active compounds read low",0.517 (active)
same,normalized growth,"locus YPL204W, strain HRR25, active compounds read low",0.477 (active)
same,normalized growth,"locus YPL209C, strain IPL1, active compounds read low",0.89 (active)
same,normalized growth,[8],0.64 (active)
same,normalized growth,"locus YPR025C, strain CCL1, active compounds read low",0.893 (active)
same,normalized growth,"locus YPR106W, strain ISR1, active compounds read low",0.915
same,normalized growth,"locus YPR111W, strain DBF20, active compounds read low",0.875
same,normalized growth,"strain NNK1, active compounds read low",0.921
same,normalized growth,"strain TSCII, active compounds read low",0.858 (active)
CC(=O)OCC(=O)[C@@]1(O)[C@@H](C)CC2C3CCC4=CC(=O)C=C[C@]4(C)[C@@]3(F)[C@@H](O)C[C@@]21C (some centres undefined),normalized growth,[1],1.06
same,normalized growth,[2],1.05
same,normalized growth,[3],1.01
same,normalized growth,[4],1
same,normalized growth,[5],0.994
same,normalized growth,[6],0.991
same,normalized growth,[7],1.05
same,normalized growth,[8],1.06
CC1=C(C/C=C(\C)CCC[C@H](C)CCC[C@H](C)CCCC(C)C)C(=O)c2ccccc2C1=O,normalized growth,"locus YAL021C, strain ccr4, active compounds read low",0.99
same,normalized growth,"locus YAL026C, strain drs2, active compounds read low",0.99
same,normalized growth,"locus YAL030W, strain snc1, active compounds read low",0.995
same,normalized growth,"locus YBL061C, strain skt5, active compounds read low",0.997
same,normalized growth,"locus YBR009C, strain hhf1, active compounds read low",0.977
same,normalized growth,"locus YBR023C, strain chs3, active compounds read low",0.996
same,normalized growth,"locus YBR171W, strain sec66, active compounds read low",0.993
same,normalized growth,"locus YBR231C, strain swc5, active compounds read low",0.989
same,normalized growth,"locus YBR279W, strain paf1, active compounds read low",0.994
same,normalized growth,"locus YCL011C, strain gbp2, active compounds read low",0.977
same,normalized growth,"locus YCL016C, strain dcc1, active compounds read low",0.985
same,normalized growth,"locus YCL061C, strain MRC1, active compounds read low",0.987
same,normalized growth,"locus YCL069W, strain vba3, active compounds read low",0.979
same,normalized growth,"locus YCR088W, strain abp1, active compounds read low",1
same,normalized growth,"locus YDL005C, strain med2, active compounds read low",0.965
same,normalized growth,"locus YDL040C, strain nat1, active compounds read low",1
same,normalized growth,"locus YDR001C, strain nth1, active compounds read low",0.993
same,normalized growth,"locus YDR069C, strain doa4, active compounds read low",0.975
same,normalized growth,"locus YDR137W, strain rgp1, active compounds read low",0.772 (active)
same,normalized growth,"locus YDR159W, strain sac3, active compounds read low",0.981
same,normalized growth,"locus YDR195W, strain ref2",0.963
same,normalized growth,"locus YDR297W, strain sur2, active compounds read low",0.993
same,normalized growth,"locus YDR334W, strain swr1, active compounds read low",0.955
same,normalized growth,"locus YDR335W, strain msn5, active compounds read low",0.99
same,normalized growth,"locus YDR392W, strain spt3, active compounds read low",0.962
same,normalized growth,"locus YEL003W, strain gim4, active compounds read low",0.977
same,normalized growth,"locus YEL037C, strain rad23, active compounds read low",0.994
same,normalized growth,"locus YEL061C, strain CIN8 (second series), active compounds read low",0.992
same,normalized growth,"locus YER015W, strain faa2, active compounds read low",0.991
same,normalized growth,"locus YER016W, strain bim1, active compounds read low",0.982
same,normalized growth,"locus YER111C, strain swi4, active compounds read low",1
same,normalized growth,"locus YER155C, strain BEM2 (second series), active compounds read low",0.993
same,normalized growth,"locus YFR010W, strain ubp6, active compounds read low",0.974
same,normalized growth,"locus YGL167C, strain pmr1, active compounds read low",0.989
same,normalized growth,"locus YGL173C, strain kem1, active compounds read low",0.99
same,normalized growth,"locus YGL227W, strain vid30, active compounds read low",0.997
same,normalized growth,"locus YGL240W, strain doc1, active compounds read low",0.956
same,normalized growth,"locus YGL253W, strain hxk2, active compounds read low",1
same,normalized growth,"locus YHR013C, strain ard1, active compounds read low",0.975
same,normalized growth,"locus YHR027C, strain rpn1, active compounds read low",0.984
same,normalized growth,[1],0.986
same,normalized growth,[2],0.992
same,normalized growth,"locus YHR142W, strain chs7, active compounds read low",1
same,normalized growth,"locus YJL092W, strain hpr5, active compounds read low",0.982
same,normalized growth,"locus YJL095W, strain BCK1 (second series), active compounds read low",0.995
same,normalized growth,[3],0.998
same,normalized growth,"locus YJL115W, strain asf1, active compounds read low",0.968
same,normalized growth,"locus YJL129C, strain trk1, active compounds read low",0.984
same,normalized growth,"locus YJL154C, strain vps35, active compounds read low",0.984
same,normalized growth,"locus YJL164C, strain tpk1, active compounds read low",0.974
same,normalized growth,"locus YJL166W, strain qcr8, active compounds read low",1
same,normalized growth,"locus YJL187C, strain SWE1, active compounds read low",0.979
same,normalized growth,[4],0.943
same,normalized growth,"locus YKL160W, strain elf1, active compounds read low",0.998
same,normalized growth,"locus YKR026C, strain gcn3, active compounds read low",0.996
same,normalized growth,"locus YKR091W, strain srl3, active compounds read low",0.985
same,normalized growth,"locus YLL001W, strain dnm1, active compounds read low",0.992
same,normalized growth,"locus YLL026W, active compounds read low",0.996
same,normalized growth,"locus YLL041C, strain sdh2, active compounds read low",0.99
same,normalized growth,"locus YLR027C, strain aat2, active compounds read low",0.992
same,normalized growth,[5],0.953
same,normalized growth,"locus YLR221C, strain rsa3, active compounds read low",0.981
same,normalized growth,"locus YLR258W, strain gsy2, active compounds read low",0.983
same,normalized growth,"locus YLR262C, strain YPT6 (second series), active compounds read low",0.899
same,normalized growth,"locus YLR320W, strain mms22, active compounds read low",0.992
same,normalized growth,"locus YLR342W, strain FKS1, active compounds read low",0.999
same,normalized growth,"locus YLR357W, strain rsc2, active compounds read low",1
same,normalized growth,"locus YLR370C, strain arc18, active compounds read low",0.99
same,normalized growth,"locus YLR384C, strain iki3, active compounds read low",0.988
same,normalized growth,"locus YML120C, strain ndi1, active compounds read low",0.998
same,normalized growth,"locus YMR058W, strain fet3, active compounds read low",0.973
same,normalized growth,"locus YMR125W, strain sto1, active compounds read low",0.978
same,normalized growth,"locus YMR129W, active compounds read low",0.985
same,normalized growth,"locus YMR205C, strain PFK2, active compounds read low",0.981
same,normalized growth,"locus YMR231W, strain pep5, active compounds read low",0.99
same,normalized growth,"locus YNL071W, strain lat1, active compounds read low",0.972
same,normalized growth,[6],0.947
same,normalized growth,"locus YNL209W, strain ssb2, active compounds read low",0.983
same,normalized growth,"locus YNL248C, strain rpa49, active compounds read low",0.977
same,normalized growth,"locus YNL322C, strain KRE1 (second series), active compounds read low",0.998
same,normalized growth,"locus YNR049C, strain mso1, active compounds read low",1
same,normalized growth,"locus YOR001W, strain rrp6, active compounds read low",1
same,normalized growth,"locus YOR070C, strain gyp1, active compounds read low",0.988
same,normalized growth,"locus YOR080W, strain dia2, active compounds read low",0.986
same,normalized growth,"locus YOR083W, strain WHI5, active compounds read low",0.992
same,normalized growth,"locus YOR106W, strain vam3, active compounds read low",0.964
same,normalized growth,[7],0.979
same,normalized growth,"locus YOR265W, strain rbl2, active compounds read low",0.985
same,normalized growth,"locus YOR270C, strain vph1, active compounds read low",0.871
same,normalized growth,"locus YOR290C, strain snf2, active compounds read low",0.987
same,normalized growth,"locus YPL051W, strain arl3, active compounds read low",0.988
same,normalized growth,"locus YPL078C, strain atp4, active compounds read low",0.996
same,normalized growth,"locus YPL106C, strain sse1, active compounds read low",0.871
same,normalized growth,"locus YPL240C, strain hsp82, active compounds read low",0.97
same,normalized growth,[8],0.944
